Screens from PubChem BioAssay.
TDP1 inh = qHTS Assay for Inhibitors of Tyrosyl-DNA Phosphodiesterase (TDP1); Tyrosyl-DNA phosphodiesterase 1 (Homo sapiens), Q9NUW8; recombinant TDP1, AlphaScreen DNA substrate cleavage; Potency, µM (titrated, usually from 130 µM), inactives show top-dose activity change, negative = inhibition, hits mostly inhibitors; hit rate 0.28% among 350,000; AID 485290, 2010; note: nearly all actives have a fitted effect of over 40% in size
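E. coli-derived human Tdp1, 1 nM final. Cpd preinc 15 min RT; substrate 15 nM final, 5 min RT; AS bead mix 10 ug/ml final, 10 min RT. Signal loss = tyrosine-FITC cleavage. No-enzyme wells = max signal.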
APE1 inh = qHTS Assay for Inhibitors of the Human Apurinic/apyrimidinic Endonuclease 1 (APE1); AID 2517, 2012; recombinant APE1, TAMRA/BHQ-2 abasic DNA cleavage fluorescence; Potency, µM (doses to about 65.8 µM), without a hit: top-dose activity change, negative = inhibition, actives largely listed as inhibitors; hit rate 0.35% among 350,000;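 note: plate controls were vehicle for no effect and reference inhibitor for full effect; nearly all actives have a fitted effect of over 55% in size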
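Quantitative HTS: incision of a TAMRA/BHQ-2 double-stranded substrate bearing a tetrahydrofuran abasic site by 0.75 nM APE1 raises fluorescence. Substrate 50 nM final, added after 15 min compound preincubation at room temperature; progress as third-minus-first kinetic read difference.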
RECQ1 inh-1 = qHTS Assay for Inhibitors of RecQ-Like Dna Helicase 1 (RECQ1) | Potency, µM (series often up to 57.3 µM), for the others: top-dose activity, negative = inhibition, usual class: inhibitors | ATP-dependent DNA helicase Q1 (Homo sapiens), P46063 | hit rate 0.54% among 240,000 | RECQ1 DNA unwinding, red fluorescence kinetic read | AID 2549, 2010;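 note: plate controls were vehicle for no effect and no enzyme for full effect; nearly all actives have a fitted effect of over 30% in size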
Target sequence (P46063 whole entry, looked up): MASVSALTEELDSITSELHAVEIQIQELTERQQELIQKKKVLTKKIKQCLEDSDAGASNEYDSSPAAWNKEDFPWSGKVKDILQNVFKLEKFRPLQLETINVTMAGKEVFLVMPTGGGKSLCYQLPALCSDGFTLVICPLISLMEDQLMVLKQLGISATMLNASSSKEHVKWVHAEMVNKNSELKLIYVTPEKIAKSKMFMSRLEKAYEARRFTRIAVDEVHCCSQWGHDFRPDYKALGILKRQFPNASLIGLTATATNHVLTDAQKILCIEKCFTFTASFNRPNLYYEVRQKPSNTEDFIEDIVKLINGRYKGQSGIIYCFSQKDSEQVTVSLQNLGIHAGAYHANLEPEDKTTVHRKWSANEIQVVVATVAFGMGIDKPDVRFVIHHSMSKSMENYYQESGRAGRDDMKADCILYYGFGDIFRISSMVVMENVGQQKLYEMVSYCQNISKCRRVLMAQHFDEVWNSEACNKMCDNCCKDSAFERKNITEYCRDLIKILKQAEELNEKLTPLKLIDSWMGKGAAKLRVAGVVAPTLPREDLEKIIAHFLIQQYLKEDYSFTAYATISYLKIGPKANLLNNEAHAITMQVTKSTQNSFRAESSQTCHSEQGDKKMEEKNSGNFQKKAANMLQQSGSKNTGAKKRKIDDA
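50 nM RECQ1T1 preincubated 15 min with compound in Tris pH 8.0 buffer with MgCl2, DTT, Tween-20 and 2.5 ug/ml poly(dI-dC); started with 200 nM TAMRA/BHQ-2 forked duplex and 2 mM ATP. Unwinding read as fluorescence (525/598 nm), two reads 2 h apart.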
FEN1 inhibitor = qHTS Assay for the Inhibitors of Human Flap endonuclease 1 (FEN1); hit rate 0.35% among 390,000; Recombinant FEN1 flap cleavage, fluorescence, 15 min; P39748; Potency, µM (highest dose often 114 µM), without a hit: top-dose activity change, negative = inhibition, usual class: inhibitors; note: nearly all actives have a fitted effect of over 65% in size
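Concentration–response screening of FEN1 (10 nM): 15 min compound preincubation at room temperature, reaction started with 50 nM substrate and read at 0 and 15 min. Corrected, normalized data were fitted by a four-parameter Hill equation.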
BLM inh = qHTS Assay for Inhibitors of Bloom's syndrome helicase (BLM); RecQ-like DNA helicase BLM (Homo sapiens), P54132; recombinant BLM DNA unwinding, fluorescence dequenching; Potency, µM (top dose mostly 56.1 µM), inactives show at the top dose activity change, negative = inhibition, most hits filed as inhibitors; hit rate 0.2% among 350,000; AID 2528, 2010;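 note: plate controls were vehicle for no effect and no enzyme for full effect; nearly all actives have a fitted effect of over 35% in size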
RECQ1 inh conf = Confirmation qHTS Assay for Inhibitors of RecQ-Like Dna Helicase 1 (RECQ1); shares compounds with RECQ1 inh-1; RECQ1 helicase DNA unwinding, fluorescence; Potency, µM (series often up to 229 µM), for inactives: at the top dose activity change, negative = inhibition, hits mostly inhibitors; hit rate 28% among 610; AID 2708, 2010; note: nearly all actives have a fitted effect of over 45% in size
ADP FP counter = Counterscreen for RECQ1 Inhibitors: ADP Fluorescence Polarization Displacement Assay; ADP fluorescence polarization displacement counterscreen; hit rate 27% among 530; AID 2711, 2010; Potency, µM (titrated, usually from 228 µM), without a hit: at the top dose activity change, negative = inhibition, usual class: inhibitors; shares compounds with RECQ1 inh-1; note: nearly all actives have a fitted effect of over 45% in size
RECQ1 inh-2 = Confirmation qHTS Assay for Inhibitors of RecQ-Like Dna Helicase 1 (RECQ1) - Round 2 Cherry Picks; shares compounds with RECQ1 inh-1; recombinant RECQ1 DNA unwinding, red fluorescence; Potency, µM (highest dose often 119 µM), without a hit: top-dose activity, negative = inhibition, most hits filed as inhibitors; hit rate 15% among 1,100; AID 504841, 2011; note: nearly all actives have a fitted effect of over 50% in size
* = called active by the depositor; i = inactive; ? = inconclusive; . = no result shown; [ ] = dose if it differs, or a comment. Most compounds without a hit are left out; they make up all but 0.92% or so of the library. Calls come from the whole dose curve; as a rule, active = well fitted curve in the direction sought with a large enough effect; inconclusive = small, poorly fitted or top-dose-only effect, or another doubt; inactive = no such curve, though single readings can be large; an effect the other way counts as inactive or inconclusive. Unless noted, % is set by controls: 0 for no effect and ±100 for the full control effect; potency is the fitted concentration of half-maximal effect.

SMILES | TDP1 inh | APE1 inh | RECQ1 inh-1 | FEN1 inhibitor | BLM inh | RECQ1 inh-2 | others
C[C@H](CCC(=O)NCC(=O)O)C1CC[C@H]2[C@H]3C(C[C@H](O)[C@]12C)[C@@]1(C)CC[C@@H](O)C[C@H]1C[C@H]3O (some centres not stated) | 7% | -2% | i | . | . | .
O=C(Cc1cccs1)NC1C(=O)N2C(C(=O)[O-])=C(C[n+]3ccccc3)CSC12 (configuration not stated) | 2.2µM* | . | ? | . | -22% | . | RECQ1 inh conf=?;ADP FP counter=6.3µM*
Cc1oc(-c2ccc(Cl)cc2)cc1-c1nn2c(-c3ccoc3C)nnc2s1 | . | ? | 14µM* | -1% | 10µM* | . | RECQ1 inh conf=35µM*;ADP FP counter=14%[91.9 µM]
O=C1CCCC2=C1C(c1cccs1)Nc1ccc3ncccc3c12 (configuration not stated) | -1% | -7% | -8% | 2% | -8% | .
Cc1cc2c(NC(=O)Nc3ccccc3)cccc2nn1 | -7% | ? | ? | -6% | 6% | 0%
CCCCn1cnc2c(=O)[nH]c(N)nc21 | 4% | . | . | -1% | . | . | RECQ1 inh conf=-3%[69.1 µM]
O=C(Nc1cc(-c2nc3ccccc3o2)ccc1Cl)c1sc2c([N+](=O)[O-])cccc2c1Cl | 2% | . | . | -3% | -3% | .
COCCNC(=O)c1onc(CSc2ccc(C)c(C)c2)c1C(=O)O | 1% | 0% | -8% | 2% | -2% | .
C=CCSC1=NC(=O)/C(=C/c2cccs2)S1 | 3% | 0% | -2% | -2% | -2% | .
CC(=O)Nc1ccc(S(=O)(=O)N2CCCN(S(=O)(=O)c3ccc4c(c3)OCCO4)CC2)cc1 | 2% | . | . | . | . | .
Cc1ccc(C(=O)Nc2ccccc2C(=O)NC(Cc2c[nH]c3ccccc23)C(=O)O)cc1 (configuration not stated) | 6% | -3% | i | -13% | -1% | . | RECQ1 inh conf=14%;ADP FP counter=-12%
Cc1ccc(NS(=O)(=O)c2ccc3c(c2)CCC(=O)N3)cc1F | 1% | . | . | . | . | .
CCOc1ccc(OCc2ccc(C(=O)O)o2)cc1 | . | ? | -6% | -10% | 3% | .
O=C(O)CCC(=O)N1CCc2cc(S(=O)(=O)N3CC=C(c4ccccc4)CC3)ccc21 | . | -6% | -17% | -2% | -6% | . | RECQ1 inh conf=-3%;ADP FP counter=?
O=Cc1ccc(I)cc1 | . | . | . | -9% | . | .
c1cc(CN2CCCNCCNCCCNCC2)ccc1CN1CCCNCCNCCCNCC1 | 21% | 14% | 14% | . | ? | .
O=C(O)CSc1nnc(Cn2nnc3ccccc32)n1CCc1ccccc1 | 1% | 10% | 0% | 4% | -2% | . | RECQ1 inh conf=8%;ADP FP counter=8%
CCOC(=O)c1ccc(N2N=C(C)/C(=C/C=C/c3ccco3)C2=O)cc1 | 10% | 4% | ? | 11% | 6% | -3%
CNS(=O)(=O)c1ccc2nc(NC(=O)/C=C/c3ccco3)sc2c1 | ? | ? | ? | -24% | -4% | -21%
C/C(=N\NC(=O)c1ccncc1)c1ccc(N2CCOCC2)cc1 | 0% | 0% | . | 15% | . | .
COc1cc(/C=C2\SC(N)=NC2=O)ccc1OCC(=O)Nc1ccc(C)cc1 | -11% | 2% | ? | -20% | -16% | ?
O=C(CN(Cc1ccccc1)S(=O)(=O)c1ccccc1)N/N=C/c1ccccc1[N+](=O)[O-] | 5% | -4% | -8% | -20% | -8% | . | RECQ1 inh conf=1%;ADP FP counter=8%
O=C(CN1CCN(c2ccc(O)cc2)CC1)Nc1ccc2c(c1)OCCO2 | 1% | ? | ? | -8% | -3% | -11%
CCCN1CCC(=O)N(CCSc2ccc(Br)cc2)CC1 | 6% | 3% | i | -4% | 2% | .
C=C1c2cccc(O)c2C(O)=C2C(=O)[C@]3(O)C(O)=C(C(N)=O)C(=O)C(N(C)C)C3C(O)C12 (some centres not stated) | . | 4µM* | 8.9µM* | . | -4% | -13% | RECQ1 inh conf=?;ADP FP counter=7.9µM*
SMILES | TDP1 inh | APE1 inh | RECQ1 inh-1 | FEN1 inhibitor | BLM inh | RECQ1 inh-2 | others
CC(=O)N1CCc2c(sc(NC(=O)C3CC3)c2-c2nc3ccccc3s2)C1 | 1% | ? | i | ? | -10% | .
Cc1ccnc(NS(=O)(=O)c2ccc(NC(=O)Cc3cccs3)cc2)n1 | -10% | ? | 25µM* | ? | -13% | ?
C=CCSC1=N/C(=C\C=C\c2ccco2)C(=O)S1 | 2% | 10µM* | 13µM* | 50µM* | ? | ? | RECQ1 inh conf=45µM*;ADP FP counter=14µM*
O=C(Nc1ccc(-c2nc3ccc(NC(=O)c4cccs4)cc3[nH]2)cc1)c1cccs1 | -9% | ? | ? | ? | -5% | ?
C=C1C=C(C)n2ncc(C(=O)Nc3ccccc3C(=O)OC)c2N1 | . | . | . | 1% | . | .
CCN1/C(=C\C(=S)Nc2ccccc2)Sc2ccccc21 | 10% | -4% | -1% | -5% | -9% | .
CCOC(=O)c1cc2c(=O)n3cccc(C)c3nc2n(Cc2ccco2)c1=NC(=O)c1ccccc1 | -2% | -5% | -8% | -1% | -6% | .
CCOc1ccccc1CNC(=O)c1nc(-c2ccc(Cl)cc2)n2c1CCCCC2 | 7% | . | . | -20% | -10% | .
CCOC(=O)c1cc(-c2ccccc2)sc1NC(=O)CN1C(=O)NC(CC)(c2ccc(F)cc2)C1=O (configuration not stated) | 4% | 1% | 32µM* | 2% | -8% | -21%
c1ccc2c(c1)SCc1c-2[nH]c2ccccc12 | 19% | -1% | -12% | . | -9% | .
Cn1c(N)c(C(=O)COC(=O)CC(NC(=O)c2ccccc2Cl)c2ccccc2)c(=O)n(C)c1=O (configuration not stated) | 2% | 0% | -14% | 4% | -2% | . | RECQ1 inh conf=8%;ADP FP counter=4%
